# Values without a mark were called inactive.
# Columns and labels:
# Experiment in all cases: log2 ratio of Biotin-Ahx-Ub-VS probe labelling (fragment/DMSO); higher = less target engagement (more negative = stronger competition), active = hit call of the paper (q ≤ 0.05, log2 ratio ≤ -1)
# Conditions in all cases: compound concentration: 200 uM; treatment time: 3 h
# OTUD6B = biological target: T1, OTUD6B (UniProt Q8N6M0)
# T1 sequence (whole entry): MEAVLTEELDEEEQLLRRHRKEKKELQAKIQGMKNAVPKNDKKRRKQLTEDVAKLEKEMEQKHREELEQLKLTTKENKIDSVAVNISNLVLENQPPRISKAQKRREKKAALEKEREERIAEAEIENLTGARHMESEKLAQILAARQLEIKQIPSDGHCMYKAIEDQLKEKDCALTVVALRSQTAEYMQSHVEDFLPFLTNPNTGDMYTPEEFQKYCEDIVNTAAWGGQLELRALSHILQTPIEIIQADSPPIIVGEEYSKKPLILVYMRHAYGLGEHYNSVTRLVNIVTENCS
# How it was run: (§1)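 HEK293T lysate (495 µg per sample, in Tris/CHAPS/IGEPAL buffer with protease inhibitors) was treated in triplicate with fragment at 200 µM or with DMSO for 3 h. It was then treated with Biotin-Ahx-Ub-VS (0.5 µM final) for 1 h. Labelled DUBs were NeutrAvidin-enriched, digested with LysC and trypsin, and run by diaPASEF LC-MS/MS. Spectronaut label-free quantities were global-median-normalised. Values are average log2 ratios fragment/DMSO by unpaired t-test, using proteins with ≥2 unique peptides.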
# OTUD7B = biological target: T2, OTUD7B (UniProt Q6GQQ9)
# T2 sequence (whole entry): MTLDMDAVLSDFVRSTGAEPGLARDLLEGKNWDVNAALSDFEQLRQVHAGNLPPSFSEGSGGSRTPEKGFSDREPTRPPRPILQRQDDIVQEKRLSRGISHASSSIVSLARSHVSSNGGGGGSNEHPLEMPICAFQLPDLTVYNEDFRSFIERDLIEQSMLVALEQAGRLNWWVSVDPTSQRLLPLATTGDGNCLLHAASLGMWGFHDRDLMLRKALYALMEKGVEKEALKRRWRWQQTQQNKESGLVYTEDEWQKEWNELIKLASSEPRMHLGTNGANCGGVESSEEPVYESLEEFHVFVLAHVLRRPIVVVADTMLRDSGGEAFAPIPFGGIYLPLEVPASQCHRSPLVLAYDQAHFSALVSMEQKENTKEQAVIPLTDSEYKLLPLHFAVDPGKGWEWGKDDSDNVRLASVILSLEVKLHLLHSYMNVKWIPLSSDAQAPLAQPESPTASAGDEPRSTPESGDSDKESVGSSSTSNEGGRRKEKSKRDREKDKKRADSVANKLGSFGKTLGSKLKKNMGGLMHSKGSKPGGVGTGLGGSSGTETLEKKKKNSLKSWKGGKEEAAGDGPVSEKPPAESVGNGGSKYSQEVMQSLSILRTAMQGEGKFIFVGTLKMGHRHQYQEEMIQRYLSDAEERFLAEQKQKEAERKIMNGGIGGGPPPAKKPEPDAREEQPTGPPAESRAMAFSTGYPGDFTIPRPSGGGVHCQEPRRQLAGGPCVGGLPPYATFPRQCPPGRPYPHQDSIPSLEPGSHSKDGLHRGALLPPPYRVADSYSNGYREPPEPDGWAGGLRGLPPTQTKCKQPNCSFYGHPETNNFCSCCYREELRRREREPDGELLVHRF
# How it was run: as §1
# PRPF8 = PRPF8 (UniProt Q6P2Q9)
# How it was run: as §1
# PSMD7 = biological target: T3, PSMD7 (UniProt P51665)
# T3 sequence (whole entry): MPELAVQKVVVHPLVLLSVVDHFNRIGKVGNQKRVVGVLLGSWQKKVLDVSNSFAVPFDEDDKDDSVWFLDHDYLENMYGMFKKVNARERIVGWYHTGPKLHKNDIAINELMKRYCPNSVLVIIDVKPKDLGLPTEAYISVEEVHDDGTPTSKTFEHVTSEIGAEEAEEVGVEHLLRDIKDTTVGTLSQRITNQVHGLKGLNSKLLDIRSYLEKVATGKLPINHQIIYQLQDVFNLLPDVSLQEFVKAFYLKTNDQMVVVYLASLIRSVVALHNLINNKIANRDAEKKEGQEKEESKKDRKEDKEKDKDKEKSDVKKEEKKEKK
# How it was run: as §1
# UCHL1 = UCHL1 (UniProt P09936)
# UCHL1, sequence (P09936 whole entry, looked up): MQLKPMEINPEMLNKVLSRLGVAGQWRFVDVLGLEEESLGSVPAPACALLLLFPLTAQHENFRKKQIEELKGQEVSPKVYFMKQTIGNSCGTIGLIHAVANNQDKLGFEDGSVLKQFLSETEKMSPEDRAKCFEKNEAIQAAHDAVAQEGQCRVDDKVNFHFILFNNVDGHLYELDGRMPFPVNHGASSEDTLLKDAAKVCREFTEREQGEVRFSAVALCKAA
# How it was run: as §1
# UCHL3 = biological target: T4, UCHL3 (UniProt P15374)
# T4 sequence (whole entry): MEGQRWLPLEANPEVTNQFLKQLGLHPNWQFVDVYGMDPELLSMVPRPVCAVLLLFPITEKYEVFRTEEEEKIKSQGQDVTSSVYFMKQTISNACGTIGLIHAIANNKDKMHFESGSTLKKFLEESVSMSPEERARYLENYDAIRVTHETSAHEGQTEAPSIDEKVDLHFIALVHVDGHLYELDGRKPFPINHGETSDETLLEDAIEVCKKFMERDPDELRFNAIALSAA
# How it was run: as §1
# UCHL5 = biological target: T5, UCHL5 (UniProt Q9Y5K5)
# T5 sequence (whole entry): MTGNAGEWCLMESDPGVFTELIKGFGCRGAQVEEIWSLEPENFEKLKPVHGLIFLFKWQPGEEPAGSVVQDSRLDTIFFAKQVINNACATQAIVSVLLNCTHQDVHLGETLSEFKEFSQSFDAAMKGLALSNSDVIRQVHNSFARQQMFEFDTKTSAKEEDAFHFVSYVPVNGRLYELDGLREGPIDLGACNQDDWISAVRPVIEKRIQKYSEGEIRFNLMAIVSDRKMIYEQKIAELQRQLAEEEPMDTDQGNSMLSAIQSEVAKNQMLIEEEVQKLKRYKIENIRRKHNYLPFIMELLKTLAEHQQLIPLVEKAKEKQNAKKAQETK
# How it was run: as §1
# USP10 = USP10 (UniProt Q14694)
# USP10, sequence (Q14694 whole entry): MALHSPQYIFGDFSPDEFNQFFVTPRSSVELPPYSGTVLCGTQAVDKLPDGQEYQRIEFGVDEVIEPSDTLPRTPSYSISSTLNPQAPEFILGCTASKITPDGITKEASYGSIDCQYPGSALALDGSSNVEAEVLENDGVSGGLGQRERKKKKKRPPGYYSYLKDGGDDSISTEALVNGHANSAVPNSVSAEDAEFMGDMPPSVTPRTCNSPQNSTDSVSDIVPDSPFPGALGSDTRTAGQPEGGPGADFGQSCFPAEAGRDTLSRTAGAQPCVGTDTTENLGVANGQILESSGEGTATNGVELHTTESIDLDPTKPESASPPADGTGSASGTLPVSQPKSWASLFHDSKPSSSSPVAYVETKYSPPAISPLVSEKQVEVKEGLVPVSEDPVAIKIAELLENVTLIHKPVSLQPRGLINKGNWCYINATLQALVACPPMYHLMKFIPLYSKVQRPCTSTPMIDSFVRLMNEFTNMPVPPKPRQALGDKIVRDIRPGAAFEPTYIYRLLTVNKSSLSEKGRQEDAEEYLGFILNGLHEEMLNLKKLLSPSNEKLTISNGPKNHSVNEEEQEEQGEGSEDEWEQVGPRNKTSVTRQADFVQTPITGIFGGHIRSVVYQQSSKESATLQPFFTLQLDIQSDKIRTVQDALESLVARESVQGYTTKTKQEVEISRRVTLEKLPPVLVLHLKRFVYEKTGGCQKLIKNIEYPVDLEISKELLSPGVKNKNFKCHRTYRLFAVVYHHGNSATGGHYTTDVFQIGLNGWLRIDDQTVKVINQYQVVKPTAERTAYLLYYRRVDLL
# How it was run: as §1
# USP15 = biological target: T6, USP15 (UniProt Q9Y4E8)
# T6 sequence (whole entry): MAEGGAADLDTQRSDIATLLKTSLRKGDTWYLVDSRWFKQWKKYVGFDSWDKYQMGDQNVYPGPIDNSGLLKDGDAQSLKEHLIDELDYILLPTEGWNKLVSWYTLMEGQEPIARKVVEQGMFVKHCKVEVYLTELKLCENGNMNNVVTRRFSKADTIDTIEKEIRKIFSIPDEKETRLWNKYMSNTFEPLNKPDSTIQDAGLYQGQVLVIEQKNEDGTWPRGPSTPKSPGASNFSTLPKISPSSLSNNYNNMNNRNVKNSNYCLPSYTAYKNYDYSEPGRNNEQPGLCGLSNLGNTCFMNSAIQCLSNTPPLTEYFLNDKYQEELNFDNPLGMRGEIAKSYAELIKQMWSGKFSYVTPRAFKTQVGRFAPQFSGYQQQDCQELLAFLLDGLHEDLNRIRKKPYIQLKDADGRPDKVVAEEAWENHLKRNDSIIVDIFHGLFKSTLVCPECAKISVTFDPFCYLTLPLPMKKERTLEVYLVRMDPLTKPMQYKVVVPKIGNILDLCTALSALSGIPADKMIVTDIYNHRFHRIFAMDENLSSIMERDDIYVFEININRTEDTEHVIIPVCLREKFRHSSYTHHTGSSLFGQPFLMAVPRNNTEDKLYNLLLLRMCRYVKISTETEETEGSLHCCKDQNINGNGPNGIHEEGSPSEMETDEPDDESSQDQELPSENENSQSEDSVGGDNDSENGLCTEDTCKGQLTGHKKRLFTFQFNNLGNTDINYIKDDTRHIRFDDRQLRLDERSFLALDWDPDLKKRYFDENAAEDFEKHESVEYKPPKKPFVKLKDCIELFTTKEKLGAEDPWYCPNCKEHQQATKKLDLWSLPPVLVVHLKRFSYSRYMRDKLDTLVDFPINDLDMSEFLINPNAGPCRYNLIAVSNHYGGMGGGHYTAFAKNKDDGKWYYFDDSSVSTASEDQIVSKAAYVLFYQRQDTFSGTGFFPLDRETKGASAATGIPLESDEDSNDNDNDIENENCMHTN
# How it was run: as §1
# USP16 = USP16 (UniProt Q9Y5T5)
# USP16, sequence (Q9Y5T5 whole entry, looked up): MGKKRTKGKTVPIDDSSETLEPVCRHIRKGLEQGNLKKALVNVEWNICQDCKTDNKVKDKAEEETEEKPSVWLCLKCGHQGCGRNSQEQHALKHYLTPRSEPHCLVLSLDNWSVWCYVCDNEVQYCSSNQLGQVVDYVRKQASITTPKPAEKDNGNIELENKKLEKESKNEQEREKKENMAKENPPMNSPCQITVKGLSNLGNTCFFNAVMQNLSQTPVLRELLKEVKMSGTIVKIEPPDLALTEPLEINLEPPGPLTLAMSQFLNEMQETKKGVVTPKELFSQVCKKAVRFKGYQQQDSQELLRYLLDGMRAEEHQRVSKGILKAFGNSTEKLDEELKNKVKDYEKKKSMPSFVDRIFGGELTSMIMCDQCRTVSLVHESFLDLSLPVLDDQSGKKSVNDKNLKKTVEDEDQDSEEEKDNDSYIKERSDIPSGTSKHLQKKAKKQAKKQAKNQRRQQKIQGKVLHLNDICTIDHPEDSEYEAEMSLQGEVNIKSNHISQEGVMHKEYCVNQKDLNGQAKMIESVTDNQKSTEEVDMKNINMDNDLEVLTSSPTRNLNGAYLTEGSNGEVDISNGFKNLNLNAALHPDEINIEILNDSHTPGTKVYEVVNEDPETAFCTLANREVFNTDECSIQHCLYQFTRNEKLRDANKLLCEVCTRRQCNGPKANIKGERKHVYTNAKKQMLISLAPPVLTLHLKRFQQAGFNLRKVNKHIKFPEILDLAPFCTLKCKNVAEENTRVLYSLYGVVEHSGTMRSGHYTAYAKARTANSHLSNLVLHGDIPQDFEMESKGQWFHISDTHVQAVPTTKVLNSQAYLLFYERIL
# How it was run: as §1
smiles,measurement,setting,value
NC(=O)C1CCCCN1C(=O)CCl (stereo not given),log2 ratio of Biotin-Ahx-Ub-VS probe labelling,OTUD6B,-0.175
same,log2 ratio of Biotin-Ahx-Ub-VS probe labelling,OTUD7B,-1.65 (active)
same,log2 ratio of Biotin-Ahx-Ub-VS probe labelling,PRPF8,-0.153
same,log2 ratio of Biotin-Ahx-Ub-VS probe labelling,PSMD7,-0.146
same,log2 ratio of Biotin-Ahx-Ub-VS probe labelling,UCHL1,-1.52 (active)
same,log2 ratio of Biotin-Ahx-Ub-VS probe labelling,UCHL3,0.215
same,log2 ratio of Biotin-Ahx-Ub-VS probe labelling,UCHL5,-0.42
same,log2 ratio of Biotin-Ahx-Ub-VS probe labelling,USP10,-0.0331
same,log2 ratio of Biotin-Ahx-Ub-VS probe labelling,USP15,-0.0982
same,log2 ratio of Biotin-Ahx-Ub-VS probe labelling,USP16,0.0843
